In PubChem BioAssay:
Records with an inconclusive call do not appear. Activity calls are given as the source filed them.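 How the source made its calls, unless noted: active means binding below the plate cutoff, the plate median minus 3 SD, with a reading above zero; inconclusive means below the plate cutoff but reading exactly zero; inactive means the rest.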

Experiments:
[1] = rapamycin-like changes in RPL19A-GFP expression – cell-based, S. cerevisiae, multiplex flow cytometry, primary screen (AID 1862; in the data active means percent of DMSO control GFP below about 86%;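 further: lower values mimic rapamycin by blocking the RPL19A rise seen in DMSO cells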); settings: S. cerevisiae RPL19A-GFP strain, flow cytometry fluorescence, 3 h; at 10 µM; stronger effect = lower value
[2] = TOR pathway GLN3 branch reporter MEP2-GFP changes – S. cerevisiae, multiplex flow cytometry, primary screen (AID 1867;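 active means GFP response, as percent of the DMSO control, above the screen-wide mean plus 3 SD, about 139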;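 further: median GFP channel fluorescence of barcode-gated MEP2-GFP cells measured by flow cytometry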); settings: S. cerevisiae MEP2-GFP strain, 3 h, at 10 µM, stronger effect = higher value, 100% means same as DMSO wells
[3] = TOR pathway RTG branch CIT2 reporter changes – S. cerevisiae, GFP fusion, multiplex flow cytometry, primary screen (AID 1870;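 active means percent response above a set limit, the screen-wide mean plus 3 SD, cut at about 130% in these data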;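 further: barcoded CIT2-GFP strain pooled with four other GFP strains with rapamycin as positive control; median GFP fluorescence per well over plate mean of DMSO wells so 100% = DMSO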); settings: S. cerevisiae CIT2-GFP expression, 3 h, at 10 µM, stronger effect = higher value
[4] = TOR pathway LAP4-GFP level changes – S. cerevisiae, multiplex flow cytometry, primary screen (AID 1873;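 active means GFP signal, as percent of the solvent control, above the screen mean plus 3 SD, about 149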); settings: S. cerevisiae LAP4-GFP expression, 3 h, at 10 µM, stronger effect = higher value
[5] = yeast AGP1-GFP level changes, GLN3 branch – cell-based, multiplex flow cytometry, S. cerevisiae, primary screen (AID 1887;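 active means GFP signal above the screen-wide mean plus 3 SD, that is over about 124.5% of the solvent control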;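 further: AGP1-GFP fusion strain of S. cerevisiae within a five-strain barcoded multiplex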); settings: 3 h, at 10 µM, stronger effect = higher value
[6] = reduced mouse 2C T cell binding to pMHC/ICAM-1 vesicles – MLPCN validation set, flow cytometry, LFA-1/ICAM-1 modulator project, pilot screen (AID 2523;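 active means response below a set limit, under 55% cells CD8-positive and vesicle-bound, and CD8 cells' 90th-percentile brightness under 279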;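 on vesicle binding response: mean PE anti-B7-1 fluorescence of CD8+ cells relative to row control; 100% = QL9-loaded vesicles with DMSO vehicle in the same plate row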); settings: 2C mouse CD8+ T cells, at 7 µM, stronger effect = lower value; double positive events: measured here: CD8+/vesicle+ event percentage
[7] = biological target: Integrin beta-1 (Homo sapiens) + Integrin alpha-4 (Homo sapiens) (UniProt P13612+P05556); experiment: alpha4beta1 integrin LIBS antibody binding reduction – U937 cells, HUTS-21 mAb, flow cytometry, validation set, VLA-4 allosteric modulator project, pilot screen (AID 2674;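 active means inhibition above 50%, about 3 SD of the validation set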;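 further: antibody binding induced by the VLA-4 ligand LDV present at three times its Kd; 0% = LDV ligand with antibody and no compound and 100% = antibody without LDV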); settings: HUTS-21 LIBS mAb binding, at 6.7 µM, stronger effect = higher value, binding induced by LDV ligand
[8] = calorie-restriction mimetic ROS inhibitors, yeast – validation compound set, pilot screen (AID 2706;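 active means superoxide response below 65% of plate, a cut near 3 SD across the whole screen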;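 further: yeast exposed to compound for one week at 30 degrees C before staining; 100% = mean of all compound wells on the same plate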); settings: S. cerevisiae aging, superoxide DHE fluorescence; at 10 µM; stronger effect = lower value
[9] = biological target: Beta-adrenergic receptor kinase 1 (Homo sapiens) (UniProt P25098); experiment: GRK2 binders displacing RNA aptamer, biochemical, validation, human GRK2, bead flow cytometry (AID 488806;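 active means aptamer binding inhibition above 30%, about 3 SD of noise from non-fluorescent compounds; inactive means inhibition at or below 30%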); settings: bead-bound GRK2, FAM-aptamer displacement, at 10 µM, stronger effect = higher value
[10] = biological target: Beta-2 adrenergic receptor (Homo sapiens) (UniProt P07550); experiment: agonist-induced loss of surface beta2AR – cell-based, FAP fluorogen, flow cytometry, validation set, pilot screen (AID 504459;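 active means percent response above 42, roughly 3 SD of non-fluorescent test compounds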;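 further: agonist-driven loss of surface beta2AR via internalization measured by FAP dye flow cytometry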); settings: Am2.2-beta2AR cells, at 10 µM, stronger effect = higher value
[11] = biological target: AP-2 complex subunit beta (Homo sapiens) (UniProt P63010); experiment: beta-arrestin/AP2 interaction blockers – biochemical, validation set, GST-AP2 beads, flow cytometry, pilot screen (AID 504541;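 active means inhibition above 54%, about 3 SD of non-fluorescent compounds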;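 further: AP2 carries R879A mutation and is captured from E. coli lysate; bead-bound FITC arrestin peptide fluorescence measuring arrestin peptide binding to AP2; 0% = DMSO wells and 100% = excess unlabeled arrestin peptide control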); settings: FITC arrestin peptide, at 10 µM, stronger effect = higher value, AP2 beta2 appendage fragment, R879A mutant
[12] = cytosolic pH regulators acting via V-ATPase – S. cerevisiae, pHLuorin, HTS validation (AID 504600; in the data active means response above about 15%;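 further: plate controls were DMSO for no effect and reference compound for full effect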); settings: V-ATPase proton transport, at 10 µM, stronger effect = higher value
[13] = test system: anti-desmoglein-3 scFv antibody binding to human DSG3; experiment: blockers of pathogenic pemphigus antibody–desmoglein-3 binding – biochemical, validation compound set, bead-based, flow cytometry, pilot screen (AID 588368); settings: Protein G beads, DSG3-Fc, scFv-GFP binding, at 10 µM, stronger effect = lower value;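 further: signal is the median channel fluorescence of bead-bound GFP antibody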
[14] = Nile Red efflux blockade in pump-expressing yeast – validation compound set, multiplex, phenotypic, pilot screen (AID 588506;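 active means efflux inhibition above 0.42, the validation set average plus 4 SD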;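 further: Nile Red retained in cells so higher fluorescence means more efflux inhibition; 0 = negative control wells and 1 = enniatin B 25 µM full block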); settings: S. cerevisiae pump-expressing triplex, Nile Red efflux flow cytometry; at 10 µM; stronger effect = higher value; the pumps come from Candida albicans
[15] = biological target: ATP-binding cassette sub-family B member 6 (Homo sapiens) (UniProt Q9NP58); experiment: blockers of ABCB6-driven porphyrin uptake – K562-ABCB6 cells, flow cytometry, validation set, pilot screen (AID 588550;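 active means inhibition above the screen-wide mean plus 3 SD, about 51%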;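 further: 0% = DMSO wells and 100% = benzethonium chloride 70 µM positive control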); settings: K562-ABCB6 porphyrin accumulation, 1 h, at 10 µM, stronger effect = higher value
[16] = AML differentiation inducers, ER-HoxA9 marrow cells – cell-based, GFP/MAC1 double positive, flow cytometry, validation set, primary screen (AID 588685;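 active means differentiation response of at least 50%, scaled between solvent and reference control, from cells with both markers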;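 further: compound exposure lasts four days before antibody staining and flow analysis; 0% = DMSO wells and 100% = 5 µM fulvestrant positive control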); settings: stronger effect = higher value, normalized: vehicle 0, fulvestrant 100

Chain of Beta-adrenergic receptor kinase 1 (Homo sapiens) (P25098 whole entry, looked up): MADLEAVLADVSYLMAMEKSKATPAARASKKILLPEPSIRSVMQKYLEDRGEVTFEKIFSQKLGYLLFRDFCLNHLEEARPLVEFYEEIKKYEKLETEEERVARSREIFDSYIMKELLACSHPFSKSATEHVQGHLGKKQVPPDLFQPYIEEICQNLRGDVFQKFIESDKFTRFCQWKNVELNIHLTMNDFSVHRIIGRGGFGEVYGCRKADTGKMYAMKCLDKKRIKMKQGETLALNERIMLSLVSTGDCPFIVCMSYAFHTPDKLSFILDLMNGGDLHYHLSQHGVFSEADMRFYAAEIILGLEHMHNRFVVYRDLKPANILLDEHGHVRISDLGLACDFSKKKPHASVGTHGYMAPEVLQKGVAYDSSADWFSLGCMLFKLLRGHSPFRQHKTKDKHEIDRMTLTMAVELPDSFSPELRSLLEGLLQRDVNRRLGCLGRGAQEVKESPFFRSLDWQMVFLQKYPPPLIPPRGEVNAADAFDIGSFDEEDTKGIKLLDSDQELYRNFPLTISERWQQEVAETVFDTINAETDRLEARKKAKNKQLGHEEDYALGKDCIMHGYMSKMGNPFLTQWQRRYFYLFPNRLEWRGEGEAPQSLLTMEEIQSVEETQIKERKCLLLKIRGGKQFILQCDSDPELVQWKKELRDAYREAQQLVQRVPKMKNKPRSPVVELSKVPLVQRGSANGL
Chain of Beta-2 adrenergic receptor (Homo sapiens) (P07550 whole entry, looked up): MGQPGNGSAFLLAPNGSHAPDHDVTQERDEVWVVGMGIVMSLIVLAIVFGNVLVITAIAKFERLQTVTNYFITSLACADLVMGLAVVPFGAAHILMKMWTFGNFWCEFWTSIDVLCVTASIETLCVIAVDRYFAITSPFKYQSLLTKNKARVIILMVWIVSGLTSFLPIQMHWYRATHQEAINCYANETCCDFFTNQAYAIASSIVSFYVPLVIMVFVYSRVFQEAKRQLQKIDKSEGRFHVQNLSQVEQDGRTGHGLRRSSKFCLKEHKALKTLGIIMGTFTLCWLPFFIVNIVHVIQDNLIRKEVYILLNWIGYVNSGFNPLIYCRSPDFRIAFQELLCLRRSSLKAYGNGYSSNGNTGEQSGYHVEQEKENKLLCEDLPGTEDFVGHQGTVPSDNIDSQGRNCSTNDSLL
Chain of Integrin beta-1 (Homo sapiens) + Integrin alpha-4 (Homo sapiens) (P05556 whole entry, looked up): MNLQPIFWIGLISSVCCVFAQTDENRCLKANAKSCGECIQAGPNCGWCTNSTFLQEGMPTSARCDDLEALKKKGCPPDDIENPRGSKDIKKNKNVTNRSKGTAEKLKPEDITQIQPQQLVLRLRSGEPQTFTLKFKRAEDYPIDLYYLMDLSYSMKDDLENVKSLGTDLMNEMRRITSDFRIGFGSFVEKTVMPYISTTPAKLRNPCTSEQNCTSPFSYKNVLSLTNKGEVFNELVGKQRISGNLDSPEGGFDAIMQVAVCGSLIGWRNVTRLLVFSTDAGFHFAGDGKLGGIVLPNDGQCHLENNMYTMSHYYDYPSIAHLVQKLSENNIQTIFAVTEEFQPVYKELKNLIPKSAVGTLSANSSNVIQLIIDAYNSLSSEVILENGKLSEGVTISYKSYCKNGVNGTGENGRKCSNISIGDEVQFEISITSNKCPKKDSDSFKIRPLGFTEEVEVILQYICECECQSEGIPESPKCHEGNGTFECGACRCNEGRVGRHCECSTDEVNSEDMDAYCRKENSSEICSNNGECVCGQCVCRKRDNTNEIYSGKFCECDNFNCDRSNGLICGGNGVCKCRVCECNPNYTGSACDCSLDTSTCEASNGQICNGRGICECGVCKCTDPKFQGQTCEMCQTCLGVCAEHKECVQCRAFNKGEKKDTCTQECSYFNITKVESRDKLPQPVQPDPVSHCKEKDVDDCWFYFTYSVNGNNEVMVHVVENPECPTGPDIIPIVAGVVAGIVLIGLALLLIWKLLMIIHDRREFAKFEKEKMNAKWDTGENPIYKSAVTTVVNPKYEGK
Chain of Integrin beta-1 (Homo sapiens) + Integrin alpha-4 (Homo sapiens) (P13612 whole entry, looked up): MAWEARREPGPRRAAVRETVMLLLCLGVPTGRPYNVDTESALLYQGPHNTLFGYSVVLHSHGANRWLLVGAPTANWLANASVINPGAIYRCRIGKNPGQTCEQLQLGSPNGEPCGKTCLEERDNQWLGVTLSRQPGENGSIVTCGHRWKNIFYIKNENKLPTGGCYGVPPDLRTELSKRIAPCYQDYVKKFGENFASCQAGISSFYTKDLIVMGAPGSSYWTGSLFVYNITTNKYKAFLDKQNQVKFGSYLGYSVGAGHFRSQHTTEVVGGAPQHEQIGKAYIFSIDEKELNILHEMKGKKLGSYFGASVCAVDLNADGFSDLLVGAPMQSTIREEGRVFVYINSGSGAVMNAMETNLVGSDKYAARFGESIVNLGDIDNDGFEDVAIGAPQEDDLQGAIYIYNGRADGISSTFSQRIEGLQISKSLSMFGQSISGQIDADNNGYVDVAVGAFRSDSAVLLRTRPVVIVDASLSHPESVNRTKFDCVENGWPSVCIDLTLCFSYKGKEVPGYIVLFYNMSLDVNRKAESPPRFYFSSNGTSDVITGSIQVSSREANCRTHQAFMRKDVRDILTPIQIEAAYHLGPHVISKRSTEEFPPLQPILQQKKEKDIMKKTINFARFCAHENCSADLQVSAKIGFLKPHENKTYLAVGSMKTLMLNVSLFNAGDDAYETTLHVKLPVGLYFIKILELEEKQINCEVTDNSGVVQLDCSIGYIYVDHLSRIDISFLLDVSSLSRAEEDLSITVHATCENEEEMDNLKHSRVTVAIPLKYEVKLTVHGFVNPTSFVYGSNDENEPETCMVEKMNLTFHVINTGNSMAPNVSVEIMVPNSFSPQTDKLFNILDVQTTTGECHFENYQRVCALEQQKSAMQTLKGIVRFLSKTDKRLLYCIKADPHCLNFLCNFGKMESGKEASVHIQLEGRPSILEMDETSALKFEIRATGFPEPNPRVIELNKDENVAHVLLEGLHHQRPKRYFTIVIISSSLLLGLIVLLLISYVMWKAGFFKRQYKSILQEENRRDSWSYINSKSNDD
Chain of AP-2 complex subunit beta (Homo sapiens) (P63010 whole entry, looked up, the tested form may be a part, one chain of several): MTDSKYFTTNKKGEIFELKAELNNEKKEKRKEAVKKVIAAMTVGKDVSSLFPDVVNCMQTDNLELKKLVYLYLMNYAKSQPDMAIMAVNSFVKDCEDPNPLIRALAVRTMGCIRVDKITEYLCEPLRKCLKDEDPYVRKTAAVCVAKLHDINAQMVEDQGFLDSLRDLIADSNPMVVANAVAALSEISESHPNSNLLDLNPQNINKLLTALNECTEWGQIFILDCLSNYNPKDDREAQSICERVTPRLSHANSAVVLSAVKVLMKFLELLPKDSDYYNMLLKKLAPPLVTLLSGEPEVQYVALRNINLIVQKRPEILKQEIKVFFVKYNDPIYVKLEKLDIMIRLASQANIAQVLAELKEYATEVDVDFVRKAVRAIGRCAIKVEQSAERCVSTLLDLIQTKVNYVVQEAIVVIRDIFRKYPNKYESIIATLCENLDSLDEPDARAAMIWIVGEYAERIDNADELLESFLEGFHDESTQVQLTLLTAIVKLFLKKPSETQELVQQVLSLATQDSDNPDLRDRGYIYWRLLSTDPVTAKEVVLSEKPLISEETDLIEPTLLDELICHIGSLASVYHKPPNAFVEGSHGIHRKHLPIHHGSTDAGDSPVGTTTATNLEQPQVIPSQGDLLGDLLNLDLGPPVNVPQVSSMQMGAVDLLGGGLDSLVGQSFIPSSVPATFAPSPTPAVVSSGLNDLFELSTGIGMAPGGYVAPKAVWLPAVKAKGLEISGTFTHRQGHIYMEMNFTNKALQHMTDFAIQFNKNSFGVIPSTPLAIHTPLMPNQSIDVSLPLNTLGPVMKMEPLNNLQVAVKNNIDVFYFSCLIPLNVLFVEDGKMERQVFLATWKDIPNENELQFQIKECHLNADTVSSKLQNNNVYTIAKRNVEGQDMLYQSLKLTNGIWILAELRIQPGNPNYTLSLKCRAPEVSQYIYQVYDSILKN
Chain of ATP-binding cassette sub-family B member 6 (Homo sapiens) (Q9NP58 whole entry, looked up): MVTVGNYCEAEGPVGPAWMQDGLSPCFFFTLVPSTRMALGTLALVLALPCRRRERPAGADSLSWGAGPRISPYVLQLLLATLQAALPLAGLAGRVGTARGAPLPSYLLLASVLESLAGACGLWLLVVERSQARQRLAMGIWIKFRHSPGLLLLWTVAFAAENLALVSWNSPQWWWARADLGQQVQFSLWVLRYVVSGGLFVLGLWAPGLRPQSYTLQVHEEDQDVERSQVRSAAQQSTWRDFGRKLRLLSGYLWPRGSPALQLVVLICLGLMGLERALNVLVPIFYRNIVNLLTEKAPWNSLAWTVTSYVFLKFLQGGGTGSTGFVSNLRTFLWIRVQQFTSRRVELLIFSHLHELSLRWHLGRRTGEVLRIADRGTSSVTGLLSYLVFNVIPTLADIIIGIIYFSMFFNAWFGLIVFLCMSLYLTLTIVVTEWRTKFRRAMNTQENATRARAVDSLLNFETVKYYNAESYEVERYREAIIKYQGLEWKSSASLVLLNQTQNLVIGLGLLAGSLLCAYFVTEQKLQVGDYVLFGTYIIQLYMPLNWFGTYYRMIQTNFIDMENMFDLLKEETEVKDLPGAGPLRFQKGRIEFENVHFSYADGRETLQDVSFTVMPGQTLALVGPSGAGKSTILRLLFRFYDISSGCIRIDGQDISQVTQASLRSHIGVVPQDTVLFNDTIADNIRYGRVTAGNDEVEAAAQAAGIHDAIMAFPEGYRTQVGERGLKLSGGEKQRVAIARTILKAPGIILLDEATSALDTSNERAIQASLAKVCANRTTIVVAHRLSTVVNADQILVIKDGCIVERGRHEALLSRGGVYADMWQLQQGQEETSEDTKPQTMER

CC12COC3(C(=O)Nc4ccc(F)cc4)CC1CCC32C (centres undefined)
percent of DMSO control GFP [1]: 94.2% (inactive)
GFP response vs DMSO [2]: 126% (inactive)
percent response of DMSO control [3]: 107% (inactive)
GFP response vs DMSO [4]: 73.7% (inactive)
GFP response, % of DMSO [5]: 85.9% (inactive)
double positive events [6]: 65.7%
vesicle binding response [6]: 157% (inactive)
inhibition [7]: 8.4% (inactive)
superoxide response (% of plate) [8]: 99.2% (inactive)
aptamer binding inhibition [9]: 1% (inactive)
response [10]: -12.6% (inactive)
inhibition [11]: -2.28% (inactive)
response [12]: -3.14% (inactive)
binding (% of control) [13]: 102% (inactive)
efflux inhibition (fraction of control) [14]: 0.3 (inactive)
inhibition [15]: 10% (inactive)
differentiation response [16]: -1.64% (inactive)

CC1(C)CC(C(CC(=O)O)c2ccccc2)CCO1 (centres undefined)
percent of DMSO control GFP [1]: 97.6% (inactive)
GFP response vs DMSO [2]: 103% (inactive)
percent response of DMSO control [3]: 99.6% (inactive)
GFP response vs DMSO [4]: 109% (inactive)
GFP response, % of DMSO [5]: 102% (inactive)
double positive events [6]: 58.1%
vesicle binding response [6]: 155% (inactive)
inhibition [7]: -1.79% (inactive)
superoxide response (% of plate) [8]: 99.7% (inactive)
aptamer binding inhibition [9]: 0% (inactive)
response [10]: -5.23% (inactive)
inhibition [11]: 48.1% (inactive)
response [12]: -5.35% (inactive)
binding (% of control) [13]: 95.7% (inactive)
efflux inhibition (fraction of control) [14]: 0.05 (inactive)
inhibition [15]: 2% (inactive)
differentiation response [16]: 37.6% (inactive)

O=C1c2cccc3cccc(c23)C(=O)N1c1ccccn1
percent of DMSO control GFP [1]: 107% (inactive)
GFP response vs DMSO [2]: 101% (inactive)
percent response of DMSO control [3]: 109% (inactive)
GFP response vs DMSO [4]: 97.3% (inactive)
GFP response, % of DMSO [5]: 107% (inactive)
double positive events [6]: 58.2%
vesicle binding response [6]: 79.7% (inactive)
inhibition [7]: 9.92% (inactive)
superoxide response (% of plate) [8]: 107% (inactive)
aptamer binding inhibition [9]: 4% (inactive)
response [10]: -9.79% (inactive)
inhibition [11]: 1.31% (inactive)
response [12]: 3% (inactive)
binding (% of control) [13]: 95.3% (inactive)
efflux inhibition (fraction of control) [14]: -0.07 (inactive)
inhibition [15]: -11% (inactive)
differentiation response [16]: -1.71% (inactive)

CC(C)C12CN3CC(C(C)C)(CN(C1)C31C(=O)Nc3ccccc31)C2=O (centres undefined)
percent of DMSO control GFP [1]: 106% (inactive)
GFP response vs DMSO [2]: 98.7% (inactive)
percent response of DMSO control [3]: 99.7% (inactive)
GFP response vs DMSO [4]: 101% (inactive)
GFP response, % of DMSO [5]: 98% (inactive)
double positive events [6]: 66.4%
vesicle binding response [6]: 190% (inactive)
inhibition [7]: 1.59% (inactive)
superoxide response (% of plate) [8]: 110% (inactive)
aptamer binding inhibition [9]: 3% (inactive)
response [10]: 9.28% (inactive)
inhibition [11]: -3.03% (inactive)
response [12]: -0.51% (inactive)
binding (% of control) [13]: 103% (inactive)
efflux inhibition (fraction of control) [14]: 0 (inactive)
inhibition [15]: 8% (inactive)
differentiation response [16]: -11.9% (inactive)

Cc1nc(NC(CC(C)C)C(=O)O)c2nc(C)oc2n1 (centres undefined)
percent of DMSO control GFP [1]: 97.4% (inactive)
GFP response vs DMSO [2]: 111% (inactive)
percent response of DMSO control [3]: 90.1% (inactive)
GFP response vs DMSO [4]: 120% (inactive)
GFP response, % of DMSO [5]: 101% (inactive)
double positive events [6]: 57.6%
vesicle binding response [6]: 121% (inactive)
inhibition [7]: -5.89% (inactive)
superoxide response (% of plate) [8]: 95.4% (inactive)
aptamer binding inhibition [9]: 7% (inactive)
response [10]: 3.8% (inactive)
inhibition [11]: 4.51% (inactive)
response [12]: 3.4% (inactive)
binding (% of control) [13]: 102% (inactive)
efflux inhibition (fraction of control) [14]: -0.13 (inactive)
inhibition [15]: 6% (inactive)
differentiation response [16]: -28% (inactive)

COc1ccc(NC(=O)N2CCCCC2c2cccnc2)cc1 (centres undefined)
percent of DMSO control GFP [1]: 98.9% (inactive)
GFP response vs DMSO [2]: 105% (inactive)
percent response of DMSO control [3]: 99% (inactive)
GFP response vs DMSO [4]: 109% (inactive)
GFP response, % of DMSO [5]: 105% (inactive)
double positive events [6]: 59.7%
vesicle binding response [6]: 454% (inactive)
inhibition [7]: 7.4% (inactive)
superoxide response (% of plate) [8]: 116% (inactive)
aptamer binding inhibition [9]: 7% (inactive)
response [10]: -25.6% (inactive)
inhibition [11]: 0.21% (inactive)
response [12]: 3.03% (inactive)
binding (% of control) [13]: 103% (inactive)
efflux inhibition (fraction of control) [14]: 0 (inactive)
inhibition [15]: -2% (inactive)
differentiation response [16]: -18.8% (inactive)

COC(=O)c1ccc2c(c1)C(=O)/C(=C/c1ccc(O)cc1)O2
percent of DMSO control GFP [1]: 95.4% (inactive)
GFP response vs DMSO [2]: 109% (inactive)
percent response of DMSO control [3]: 92% (inactive)
GFP response vs DMSO [4]: 111% (inactive)
GFP response, % of DMSO [5]: 95.5% (inactive)
double positive events [6]: 59%
vesicle binding response [6]: 90.4% (inactive)
inhibition [7]: -8.62% (inactive)
superoxide response (% of plate) [8]: 102% (inactive)
aptamer binding inhibition [9]: 2% (inactive)
response [10]: -5.34% (inactive)
inhibition [11]: 6.94% (inactive)
response [12]: -1.86% (inactive)
binding (% of control) [13]: 100% (inactive)
efflux inhibition (fraction of control) [14]: 0.19 (inactive)
inhibition [15]: 2% (inactive)
differentiation response [16]: -26.4% (inactive)
